Active and inactive are the calls of the source. How the source made its calls: active means hit-call score of the fitted dose curve at least 0.9, where 1 is the maximum; inactive means score below 0.9.
Read-out: Cytochrome P450 3A4 (Homo sapiens) (UniProt P08684)
Experiment: LTEA_HepaRG_CYP3A4: Life Technologies and Expression Analysis (LTEA) Assay for CYP3A4 using HepaRG (AID 2283487)
Details: mRNA level, 48 h; actives raise or lower the signal
Protocol: LTEA_HepaRG is a cell based, multiplexed-readout assay that uses HepaRG, a human liver cell line, with measurements taken at 48 hours after chemical dosing on a 96-well plate.LTEA_HepaRG_CYP3A4 is one of 102 assay component(s) measured in the LTEA HepaRG cell culture assay. It is a marker of NR mediated metabolism.Data from the assay component LTEA_HepaRG_CYP3A4 was analyzed into 1 endpoint. This assay endpoint, LTEA_HepaRG_CYP3A4, was analyzed with bidirectional fitting relative to DMSO as the negative control and baseline of activity. Using a type of inducible reporter, measures of mRNA induction for gain or loss-of-signal activity can be used to understand regulation of transcription factor activity. To generalize the intended target to other relatable targets, this assay endpoint is annotated to the cyp intended target family, where the subfamily is xenobiotic metabolism.
A total of 1060 chemcials from the ToxCast library were tested in eight-point concentration-response experiments. Cell culture and cytotoxicity assays were conducted at Thermo Fisher Scientific's Custom Services facility (Madison, WI). A single lot of human HepaRG cells (Thermo Fisher Scientific, Frederick, MD) was used for the cell culture experiments. 96-well format collagen type I coated plates of human HepaRG cells were prepared using established methods. Briefly, cryopreserved HepaRG cells were thawed, plated at a density of approximately 100,000 cells/well in HepaRG Thaw, Plate, and General Purpose media (HPRG770, Thermo Fisher Scientific), and incubated for 48 hours. 0.5% DMSO was selected as vehicle control to balance the requisite need of DMSO in HepaRG cultures to maintain differentiation (for example, baseline metabolism, proportions of hepatocytes vs. cholangiocytes), while enabling further hepatic receptor pathway activation (for example, PXR and CAR) in response to chemical exposure. 48 hours after plating, the culture medium was replaced with HepaRG Serum-Free Incudtion Media. Cells were exposed to each test chemical in duplicate and maintained in CO2 incubators for another 48 hours. Chemical plates were thawed to room temperature and 200x concentrations of treatment groups were prepared. 8-point conentration-reponse curves were made with the highest exposure at 100 uM, followed by half-log dilutions, all in 0.5% DMSO. Each test plate contained variouse controls, induction positive controls (1mM phenobarbital), cytotoxicity positive controls ([…] aflatoxin B1), vehicle controls (0.5% DMSO), and total lysis controls (0.5% DMSO). Cell morphology images were taken using an Essen IncuCyte FLR automated microscope, with six 96-well plates imaged in about 24 minutes. Images were captured and exported and JPEG files. Spent culture media was transfered to black-well plates for the LDH assay, and remaining media was sorted at -80 C for later use. Cells were treated with RLT buffer and frozen until shipped for gene expression analysis. Total RNA was isolated from the cell suspension in 75 uL of Buffer RLT (Qiagen, Germantown, MD 20874) by Quintiles/Expression Analysis (Durham, NC) using a custom isolation procedure. Total RNA from each plate well was transferred to a preamplification plate. Fluidigm's 96.96 Dynamic ArrayTM (Fluidigm, Amsterdam, the Netherlands) technology was used for gene expression analyses by quantitative reverse transcription polymerase chain reaction (qRT-PCR, performed by Quintiles/Expression Analysis, Durham, NC)89. Standard TaqManTM Assays (Applied Biosystems/ThermoFisher Scientific, Foster City, CA) were used to assess the expression of 93 genes selected based on their selectivity and sensitivity to important hepatic receptors known to be modulated by environmental chemicals; importance in human hepatocyte functionality; and hepatotoxicity. […]

Cytochrome P450 3A4 (Homo sapiens), sequence (P08684 whole entry, looked up): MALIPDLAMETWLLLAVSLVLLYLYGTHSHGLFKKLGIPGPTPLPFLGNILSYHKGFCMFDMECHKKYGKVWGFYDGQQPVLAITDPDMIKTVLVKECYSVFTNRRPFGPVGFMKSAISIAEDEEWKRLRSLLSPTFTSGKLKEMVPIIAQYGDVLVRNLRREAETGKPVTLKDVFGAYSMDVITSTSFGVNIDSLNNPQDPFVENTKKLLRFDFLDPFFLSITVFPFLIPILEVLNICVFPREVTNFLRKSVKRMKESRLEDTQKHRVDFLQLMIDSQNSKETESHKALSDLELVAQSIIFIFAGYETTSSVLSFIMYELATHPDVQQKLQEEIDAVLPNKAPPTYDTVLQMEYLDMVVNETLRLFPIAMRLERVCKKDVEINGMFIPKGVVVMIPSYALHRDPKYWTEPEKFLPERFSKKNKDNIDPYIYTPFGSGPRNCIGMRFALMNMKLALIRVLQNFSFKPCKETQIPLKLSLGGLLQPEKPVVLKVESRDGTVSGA

Row | SMILES | outcome | AC50
1 | Clc1cccc(C(Cl)(Cl)Cl)n1 | inactive | 
2 | N#Cc1c(Cl)cccc1Cl | inactive | 
3 | CCOc1nc(C(Cl)(Cl)Cl)ns1 | inactive | 
4 | CCCCC(C#N)(Cn1cncn1)c1ccc(Cl)cc1 (stereo not given) |  | 4.85 µM (active)
5 | COc1cc(Cl)c(OC)cc1Cl | inactive | 
6 | CC(C)Nc1nc(Cl)nc(NC(C)C)n1 |  | 7.35 µM (active)
7 | C=C(C)CN(CC)c1c([N+](=O)[O-])cc(C(F)(F)F)cc1[N+](=O)[O-] |  | 50 µM (active)
8 | CC(C)C1(C)N=C(c2ncccc2C(=O)O)NC1=O (stereo not given) | inactive | 
9 | COP(=O)(OC)O/C(C)=C/C(=O)N(C)C | inactive | 
10 | N#CN=C1SCCN1Cc1ccc(Cl)nc1 |  | 30.6 µM (active)
11 | O=C(O)c1c(Cl)ccc2cc(Cl)cnc12 | inactive | 
12 | CNC(=O)N(C)c1nnc(C(C)(C)C)s1 | inactive | 
13 | COC(=O)NC(=S)Nc1ccccc1NC(=S)NC(=O)OC |  | 6.29 µM (active)
14 | COc1ccc(-c2ccccc2)cc1NNC(=O)OC(C)C | inactive | 
15 | CCCN(CC)CC1COC2(CCC(C(C)(C)C)CC2)O1 (stereo not given) | inactive | 
16 | CCNP(=S)(OC)O/C(C)=C/C(=O)OC(C)C (stereo not given) |  | 8.97 µM (active)
17 | CC(C)(C)C(=O)C(Oc1ccc(Cl)cc1)n1cncn1 (stereo not given) |  | 2.67 µM (active)
18 | O=P(O)(O)CCCl | inactive | 
19 | Clc1nc(Cl)nc(Nc2ccccc2Cl)n1 |  | 18.5 µM (active)
20 | Cc1nc(N(C)C)nc(OC(=O)N(C)C)c1C |  | 40.7 µM (active)

Row | SMILES | outcome | AC50
21 | CCSC(=O)N1CCCCCC1 |  | 30 µM (active)
22 | COP(=S)(OC)Oc1ccc([N+](=O)[O-])c(C)c1 | inactive | 
23 | OC(c1ccc(Cl)cc1)(c1ccc(Cl)cc1)C(Cl)(Cl)Cl |  | 87.6 µM (active)
24 | CC(C)N1C(=O)c2ccccc2NS1(=O)=O | inactive | 
25 | COP(=S)(OC)SCn1nnc2ccccc2c1=O |  | 25 µM (active)
26 | CNC(=O)Oc1cccc2ccccc12 | inactive | 
27 | CO/N=C(/C1=NOCCO1)c1ccccc1Oc1ncnc(Oc2ccccc2Cl)c1F |  | 30.5 µM (active)
28 | COC(=O)NS(=O)(=O)c1ccc(N)cc1 | inactive | 
29 | Nc1cnn(-c2ccccc2)c(=O)c1Cl |  | 17.6 µM (active)
30 | CCOC(=O)C(C)OC(=O)c1cc(Oc2ccc(C(F)(F)F)cc2Cl)ccc1[N+](=O)[O-] (stereo not given) |  | 4.78 µM (active)
31 | O=c1n(Cl)c(=O)n(Cl)c(=O)n1Cl | inactive | 
32 | Nc1c(Cl)c(F)nc(OCC(=O)O)c1Cl | inactive | 
33 | CC(C)NC(=O)N1CC(=O)N(c2cc(Cl)cc(Cl)c2)C1=O |  | 2.97 µM (active)
34 | CCCCOCN(C(=O)CCl)c1c(CC)cccc1CC |  | 27.7 µM (active)
35 | O=C1C2CC=CCC2C(=O)N1SC(Cl)(Cl)Cl (stereo not given) | inactive | 
36 | CCOP(=O)(OCC)Oc1nc(Cl)c(Cl)cc1Cl |  | 49.8 µM (active)
37 | CCOc1cc(C(C)(C)C)ccc1C1COC(c2c(F)cccc2F)=N1 (stereo not given) |  | 4.8 µM (active)
38 | CC(C)N1C(=O)N(c2ccccc2)CSC1=NC(C)(C)C |  | 12 µM (active)
39 | Cc1cnc(C2=NC(C)(C(C)C)C(=O)N2)c(C(=O)O)c1 (stereo not given) | inactive | 
40 | CN=C=S | inactive | 

Reference: PubChem BioAssay (EPA / NIEHS)
